Measurements as given in PubChem BioAssay AID588466 (NMMLSC, 2011).
Values joined by “and” are separate entries in the source; they are usually repeats but may differ in a detail not shown here. Equal entries are not always repeated. Out of some 2,100 compounds screened, about 30 (1%) were called active.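 Rule for the calls: active = compounds whose mean binding response over two repeats is below 75% of the DMSO control; inactive = the rest.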 These entries were drawn from the full list.

Target: Desmoglein-3 (Homo sapiens) (UniProt P32926)
Sequence (P32926 whole entry, looked up): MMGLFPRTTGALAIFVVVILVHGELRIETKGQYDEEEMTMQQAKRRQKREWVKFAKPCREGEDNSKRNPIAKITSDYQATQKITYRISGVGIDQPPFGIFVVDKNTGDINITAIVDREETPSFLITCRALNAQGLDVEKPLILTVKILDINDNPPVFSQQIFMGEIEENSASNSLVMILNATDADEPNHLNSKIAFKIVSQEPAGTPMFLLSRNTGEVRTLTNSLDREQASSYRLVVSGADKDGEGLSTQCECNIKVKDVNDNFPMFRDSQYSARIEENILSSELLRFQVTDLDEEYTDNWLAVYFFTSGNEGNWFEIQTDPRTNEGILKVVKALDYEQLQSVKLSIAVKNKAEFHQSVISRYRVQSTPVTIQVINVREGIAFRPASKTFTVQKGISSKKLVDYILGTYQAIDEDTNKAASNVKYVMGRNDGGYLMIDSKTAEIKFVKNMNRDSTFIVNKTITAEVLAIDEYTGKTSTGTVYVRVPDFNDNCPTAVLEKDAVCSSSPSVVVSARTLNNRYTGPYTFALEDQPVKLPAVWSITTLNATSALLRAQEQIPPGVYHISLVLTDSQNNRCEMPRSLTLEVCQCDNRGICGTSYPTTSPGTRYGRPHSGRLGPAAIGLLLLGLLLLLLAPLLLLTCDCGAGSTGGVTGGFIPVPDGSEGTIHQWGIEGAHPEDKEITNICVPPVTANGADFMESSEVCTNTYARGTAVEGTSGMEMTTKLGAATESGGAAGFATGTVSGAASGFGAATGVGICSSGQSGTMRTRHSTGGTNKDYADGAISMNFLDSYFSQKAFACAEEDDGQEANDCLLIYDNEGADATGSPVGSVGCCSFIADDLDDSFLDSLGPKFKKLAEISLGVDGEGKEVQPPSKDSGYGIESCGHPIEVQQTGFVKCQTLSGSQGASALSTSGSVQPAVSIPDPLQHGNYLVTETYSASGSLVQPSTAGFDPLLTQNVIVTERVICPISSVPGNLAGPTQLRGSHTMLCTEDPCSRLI
Assay: blockers of pemphigus antibody–desmoglein-3 interaction – biochemical, cherry pick 1, bead-based, flow cytometry, confirmation (AID 588466);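 note: 100% = 2% DMSO vehicle and 0% = excess soluble DSG3 blocking control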
Details: Protein G beads with DSG3, scFv-GFP binding, at 10 µM, hits give low values

Row | Structure (SMILES) | binding response (% of DMSO)
1 | O=C(CSc1nc(=O)[nH]c2c1CCCC2)Nc1ccc(F)cc1F | 106% (inactive)
2 | Cc1ccsc1-c1nc(-c2ccccc2)c(-c2ccccc2)[nH]1 | 77.9% (inactive)
3 | CCOC(=O)N1CCC(n2c(SCC(=O)c3ccccc3)nc3ccsc3c2=O)CC1 | 93.2% (inactive)
4 | Cc1cc2oc(=O)cc(-c3ccccc3)c2c(C)c1-c1ccc(F)c(Cl)c1 | 105% (inactive)
5 | CCOc1ccccc1NS(=O)(=O)c1ccc2[nH]c(=O)[nH]c2c1 | 89.3% (inactive)
6 | O=C(NCc1ccccc1)C1CCN(S(=O)(=O)c2cccc3cccnc23)CC1 | 109% (inactive) and 103% (inactive)
7 | CCOC(=O)c1cc(-c2ccc(/C=C3/C(=O)N(c4ccc(C(=O)O)cc4)N=C3C)o2)ccc1Cl | 54.4% (active)
8 | C[C@H]1COC(=O)[C@@H](Cc2ccc(F)cc2)CC/C=C/C[C@@H](CC(=O)N(CCO)Cc2ccccc2)C(=O)N1 | 104% (inactive)
9 | CC1CC(C)CN(c2ncc3c(n2)CC(c2ccccc2)CC3=O)C1 (configuration not stated) | 99% (inactive)
10 | CCc1nnc(NC(=O)CCC(=O)NCc2ccccc2Cl)s1 | 97.5% (inactive)
11 | Cc1ccc(NC(=O)CN2C(=O)NC(Cc3c[nH]c4ccccc34)C2=O)cc1S(=O)(=O)N1CCCCC1 (configuration not stated) | 102% (inactive)
12 | NS(=O)(=O)c1ccc(NC(=O)c2ccc(F)cc2F)c(NC(=O)c2ccc(F)cc2F)c1 | 104% (inactive)
13 | O=C(c1cnn(-c2nc3ccccc3s2)c1)c1ccccc1O | 102% (inactive)
14 | O=C(Nc1ccc(NS(=O)(=O)c2ccccc2)cc1)c1ccc(Cl)cc1 | 49.9% (inactive)
15 | CC(=O)C1=C(O)CC(c2ccccc2)CC1=NCCc1c(C)[nH]c2ccc(C)cc12 (configuration not stated) | 96.5% (inactive)
16 | O=C(CCCCCCN1C(=O)c2ccccc2C1=O)NC1CCCCC1 | 105% (inactive)
17 | O=[N+]([O-])c1ccc(OCc2cnc(Cl)s2)c([N+](=O)[O-])c1 | 107% (inactive)
18 | CCc1cc2cc3c(cc2nc1SCC(=O)Nc1cc(C)on1)OCO3 | 103% (inactive)
19 | COc1ccc(-c2cc(NC(=O)c3cncn3-c3ccccc3)ccc2OC)cc1 | 107% (inactive)

Row | Structure (SMILES) | binding response (% of DMSO)
20 | Cc1cc(=O)oc2cc(OCC(=O)OCC(=O)Nc3ccccc3Br)ccc12 | 112% (inactive)
21 | CC(C)[C@H](NC(=O)N1c2ccccc2NC(=O)[C@@H]1C(C)C)C(=O)N[C@@H](Cc1c[nH]c2ccccc12)C(=O)O | 105% (inactive)
22 | CSc1ccccc1OCc1cc(C(=O)N2CCN(Cc3nccn3C)CC2)no1 | 106% (inactive)
23 | COc1ccc(-c2cn3c(C)c(C(=O)NC(C)C)sc3n2)cc1 | 95.9% (inactive)
24 | CCn1cc(C(=O)NCc2cccnc2)c(=O)c2cc(F)c(N3CCN(C(=O)c4ccco4)CC3)cc21 | 105% (inactive)
25 | Cc1ccc(-n2nc3c(c2NC(=O)c2ccc(Br)o2)CSC3)c(C)c1 | 95.6% (inactive)
26 | COc1ccc(NC(=O)c2cc(-c3ccco3)nc3ccccc23)cc1 | 74.5% (inactive)
27 | CCOc1ccc(/C(O)=C2/C(=O)C(=O)N(c3cc(C)on3)C2c2ccc(C(=O)OC)cc2)cc1 (configuration not stated) | 98.1% (inactive)
28 | C=C(Br)CN1[C@@H](Cc2ccccc2)[C@H](O)[C@@]23C=C[C@@H](C[C@@H]2S1(=O)=O)O3 | 101% (inactive)
29 | COc1ccc(-c2nc(C#N)c(NCc3ccccc3Cl)o2)cc1 | 89.4% (inactive)
30 | CC(C)Oc1ccc(C(=O)Nc2c3c(nn2-c2ccccc2)CS(=O)(=O)C3)cc1 | 96.5% (inactive)
31 | Cc1ccc(NS(=O)(=O)c2ccc3c(c2)n(C)c(=O)n3C)cc1 | 100% (inactive)
32 | O=C(CN1CCN(S(=O)(=O)c2cc(Br)ccc2Br)CC1)NCc1ccccc1Cl | 108% (inactive)
33 | COc1ccc(C(=O)NCc2nnc(SCC(=O)N3CCc4ccccc43)n2C2CCCCC2)cc1 | 91% (inactive)
34 | O=C(Nc1cccc(NC(=O)c2ccc(Cl)cc2)n1)c1ccc(Cl)cc1 | 100% (inactive)
35 | CC(=O)N1C(=O)/C(=C2\SC(=S)N(c3c(C)n(C)n(-c4ccccc4)c3=O)C2=O)c2ccccc21 | 87.6% (inactive)
36 | O=C(O)c1ccc(-c2ccc(/C=C3\NC(=O)N(Cc4ccc(Cl)cc4)C3=O)o2)cc1Cl | 103% (inactive)
37 | CSc1nc(C2CC2)cc(-c2cccs2)c1C#N | 94.5% (inactive)
38 | CCN1C(=O)[C@H]2[C@@H](c3ccc(C)cc3)N3C(=O)N(c4ccc(OC)cc4)C(=O)[C@@]3(Cc3ccccc3)[C@H]2C1=O | 98.4% (inactive)

Row | Structure (SMILES) | binding response (% of DMSO)
39 | COc1ccc(S(=O)(=O)N2CCCCCC2)cc1N | 100% (inactive)
40 | COc1ccc(CNC(=O)C(C)n2nc(C)c3c(C)n(-c4ccccc4)nc3c2=O)c(OC)c1 (configuration not stated) | 95.7% (inactive)
41 | O=C(COc1ccccc1Cl)NCCNC(=O)c1ccccn1 | 101% (inactive)
42 | CCOC(=O)Cc1csc(NC(=O)COc2ccccc2)n1 | 99.8% (inactive)
43 | O=c1c2nnn(Cc3ccc(Cl)cc3)c2ncn1Cc1ccc(F)cc1 | 93.7% (inactive)
44 | O=C(Nc1cc(Cl)ccc1-n1cncn1)c1cn2ccccc2n1 | 111% (inactive)
45 | O=C(O)C1(Nc2ccc(Br)cc2)CCCC1 | 98.6% (inactive)
46 | CN(C)c1nc(N)ncc1-c1ccc(Oc2ccccc2)cc1 | 83.8% (inactive)
47 | CCN(CC)CC(=O)NN=C(c1ccccc1)c1ccccc1 | 100% (inactive)
48 | Cc1ccc(S(=O)(=O)N2CCCCC2)cc1NC(=O)CCNC(=O)c1ccccc1Cl | 98.5% (inactive)
49 | Cc1ccc(NC(=O)Cc2ccc([N+](=O)[O-])cc2)c(Br)c1 | 95.5% (inactive)
50 | CN(Cc1cc2ccccc2[nH]c1=O)S(C)(=O)=O | 100% (inactive)
51 | CCSc1nnc(NC(=O)CSc2nnc(CNC(=O)c3ccc(OC)cc3)o2)s1 | 102% (inactive)
52 | Fc1ccc2nc(C3CCCCN3Cc3nc(CC4CC4)no3)[nH]c2c1 (configuration not stated) | 102% (inactive)
53 | COc1ccc(NC(=O)CN(C)Cc2cccs2)cc1Cl | 105% (inactive)
54 | COc1ccc(CNC(=O)c2ccc(Cl)c(NC3=NC4CS(=O)(=O)CC4S3)c2)cc1 (configuration not stated) | 104% (inactive)
55 | COc1ccc(NC(=O)c2ccc(NC(=O)CN3CCN(c4ccccc4)CC3)cc2)cc1 | 90.4% (inactive)
56 | Nc1nc(SCc2nnc(SCC(=O)O)n2-c2ccccc2)nc2sc3c(c12)CCCC3 | 106% (inactive)
57 | C[C@H](CO)N1C[C@H](C)[C@@H](CN(C)Cc2ccc(-c3ccccc3)cc2)Oc2c(NS(=O)(=O)c3cn(C)cn3)cccc2C1=O | 98.2% (inactive)
